Screening results from PubChem BioAssay.
IP6K1 inhibitor = Primary qHTS assay for small molecule inhibitors of Inositol hexaphosphate kinase 1 (IP6K1); Inositol hexakisphosphate kinase 1 (Homo sapiens), Q92551; IP6K1 kinase, ADP-Glo luminescence, 2 h; stronger effect = lower value; activity change, % (series mostly up to about 58 µM); 140,000 compounds, 0.81% hits; AID 1645851, 2021; in the data active = activity change below about -25%; also: % is scaled to controls: 0 for no effect and ±100 for the full control effect
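ADP-Glo luminescence measures ADP made by human IP6K1 during a 2 h RT reaction with ATP/IP6 (mix at 1.3 mM/130 uM); top library doses 57.5 and 19.1 uM final.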
HEK293 viab = GF-AFC viability counterscreen for inhibitors of alpha-synuclein gene (SNCA) expression; HEK-293-SNCA-luc viability, GF-AFC fluorescence, 24 h; Potency, µM (titrated, usually from 57.1 µM), for inactives: at the top dose activity change, negative = cytotoxicity, usual class: cytotoxic; 150,000 compounds, 0.12% hits; AID 1671193, 2021;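 also: potency is read from the fitted curve at half-maximal effect; 0% = DMSO-treated cells and -100% = medium-only wells without cells; nearly all actives have a fitted effect of over 30% in size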
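Cytotoxicity counterscreen: after 24 h compound treatment of genome-edited SNCA-luciferase HEK-293 cells, live-cell protease substrate GF-AFC read by fluorescence after 30 min; activity scaled between DMSO (0%) and medium-only (-100%), curves Hill-fitted.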
KDM5B inh = Primary screen for KDM5B Histone Demethylases FDH-coupled qHTS | Lysine-specific demethylase 5B (Homo sapiens), Q9UGL1 | 220,000 compounds, 2.6% hits | KDM5B demethylase, FDH-coupled NADH fluorescence (FDH is formaldehyde dehydrogenase) | Potency, µM (titrated, usually from 57.7 µM), usual class: inhibitors | AID 1347165, 2019; also: potency is read from the fitted curve at half-maximal effect; 0% is about no effect; nearly all actives have a fitted effect of over 70% in size
Target sequence (Q9UGL1 whole entry, looked up): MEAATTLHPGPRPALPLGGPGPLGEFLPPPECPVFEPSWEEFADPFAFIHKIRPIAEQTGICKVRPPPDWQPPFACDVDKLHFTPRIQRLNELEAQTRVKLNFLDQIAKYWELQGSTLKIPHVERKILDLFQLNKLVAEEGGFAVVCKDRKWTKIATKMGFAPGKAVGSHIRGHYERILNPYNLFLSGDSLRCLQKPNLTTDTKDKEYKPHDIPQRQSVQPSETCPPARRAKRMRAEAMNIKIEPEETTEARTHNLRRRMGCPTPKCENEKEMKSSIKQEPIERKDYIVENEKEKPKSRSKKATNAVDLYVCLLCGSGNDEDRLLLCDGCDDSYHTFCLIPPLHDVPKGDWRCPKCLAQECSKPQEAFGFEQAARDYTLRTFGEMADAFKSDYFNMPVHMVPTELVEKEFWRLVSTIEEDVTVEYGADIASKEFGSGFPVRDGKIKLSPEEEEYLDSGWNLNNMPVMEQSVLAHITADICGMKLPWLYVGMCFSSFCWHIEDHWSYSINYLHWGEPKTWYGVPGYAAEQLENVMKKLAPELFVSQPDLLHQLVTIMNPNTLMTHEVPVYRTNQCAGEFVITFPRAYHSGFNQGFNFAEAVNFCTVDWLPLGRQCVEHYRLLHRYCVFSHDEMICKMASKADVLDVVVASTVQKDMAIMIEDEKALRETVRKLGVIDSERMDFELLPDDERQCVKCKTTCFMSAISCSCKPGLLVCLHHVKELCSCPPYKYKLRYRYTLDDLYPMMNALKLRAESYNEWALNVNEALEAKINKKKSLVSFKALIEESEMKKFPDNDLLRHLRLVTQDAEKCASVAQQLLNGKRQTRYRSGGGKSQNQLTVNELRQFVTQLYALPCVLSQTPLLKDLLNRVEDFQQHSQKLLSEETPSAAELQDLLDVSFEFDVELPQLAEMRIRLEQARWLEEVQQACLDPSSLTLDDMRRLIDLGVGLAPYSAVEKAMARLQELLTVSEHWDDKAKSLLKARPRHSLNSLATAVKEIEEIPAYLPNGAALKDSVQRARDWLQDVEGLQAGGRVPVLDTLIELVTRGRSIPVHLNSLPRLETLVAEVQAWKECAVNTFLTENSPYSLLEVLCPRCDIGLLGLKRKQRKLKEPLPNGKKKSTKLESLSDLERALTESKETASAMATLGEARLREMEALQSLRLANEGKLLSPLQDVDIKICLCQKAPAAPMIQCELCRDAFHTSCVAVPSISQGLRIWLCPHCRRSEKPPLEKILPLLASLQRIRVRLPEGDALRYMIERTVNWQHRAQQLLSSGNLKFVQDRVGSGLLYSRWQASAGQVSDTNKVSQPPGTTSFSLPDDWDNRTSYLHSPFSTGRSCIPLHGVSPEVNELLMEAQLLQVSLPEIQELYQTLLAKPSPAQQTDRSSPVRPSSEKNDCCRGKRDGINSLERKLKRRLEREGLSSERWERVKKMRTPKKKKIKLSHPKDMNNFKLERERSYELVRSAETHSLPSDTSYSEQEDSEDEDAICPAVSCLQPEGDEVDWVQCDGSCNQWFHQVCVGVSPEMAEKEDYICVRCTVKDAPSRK
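Coupled FDH/NAD⁺ fluorescence readout. KDM5BΔAP 200 nM final; compound titration, 10 min RT preincubation; substrate mix 12.5 µM H3K4me3, 25 µM 2-OG, 50 µM Fe(II), 100 µM ascorbate, 0.25 mM NAD⁺, 0.25 U/mL FDH; ΔRFU over 30 min.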
SNCA expr inh = Primary qHTS assay for inhibitors of alpha-synuclein gene (SNCA) expression; AID 1671194, 2021; 140,000 compounds, 0.17% hits; HEK-293 SNCA-luciferase knock-in, luminescence, 24 h; Potency, µM (highest dose often 57.2 µM), inactives show at the highest dose activity change, negative = inhibition, most hits filed as inhibitors;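 also: potency is read from the fitted curve at half-maximal effect; plate controls were DMSO cells for no effect and cell-free wells for full effect; nearly all actives have a fitted effect of over 45% in size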
The depositor's hits bear a star; i = inactive; ? = inconclusive; / = not tested or not shown; ! = a repeat was not active; [ ] = remark or other dose. Sampled rows, rich in hits. Any-hit rate of the full collection: about 3%. Unless noted, calls follow the shape of the dose curve; as a rule, active = well fitted curve in the direction sought with a large enough effect; inconclusive = small, poorly fitted or top-dose-only effect, or another doubt; inactive = no such curve, though single readings can be large; an effect the other way counts as inactive or inconclusive.

SMILES	IP6K1 inhibitor	HEK293 viab	KDM5B inh	SNCA expr inh
O=C(NCCc1cccc(F)c1)C1CC(=O)N(c2n[nH]c3cccc(F)c23)C1 (stereo not given)	18	9%	22µM*	-24%
CCOC(=O)C1(Cc2ccccc2C(F)(F)F)CCN(Cc2ccccn2)CC1	-2	-11%	i	-14%
CCC(C)NC(=O)CNC(=O)c1ccc(-c2cccc(C(F)(F)F)c2)cc1 (stereo not given)	-5	-20%[12.5 µM]	/	-13%
CO[C@H]1[C@H](NC(=O)c2cc(=O)[nH]c(=O)[nH]2)c2ccccc2C12CCNCC2	2	1%	i	-8%
Cc1cnc(C)c(N2CCC(COc3cnc4c(ccn4CC(N)=O)c3)CC2)n1	8	-2%[87.6 µM]	35µM*	?
COc1ccc(CCNC(=O)c2cc(-c3cccnc3)nc3c2cnn3C)cc1	15	4%	/	199%
O=C(NC1CCCN(c2nc3ncccc3o2)C1)c1cccc(Cl)c1 (stereo not given)	10	5%	i	18%
COc1ccc(-c2cc(N3CCCC(NC(=O)c4ccc(C)nc4)C3)n[nH]2)cc1 (stereo not given)	1	-18%	?	16%
Cc1ccc(C(=O)NCC(=O)N2CCN(c3ccccn3)CC2)cc1	22	5%	28µM*	49%
CCN(Cc1ccc(C)o1)C(=O)c1ccc2nc(-c3ccc(F)cc3)cn2c1	6	-2%	28µM*	21%
O=C(Nc1cccc(C(F)(F)F)c1)c1nc2c(o1)CCN(Cc1cccc(F)c1)CC2	22	0%[87.6 µM]	28µM*	-37%[87.6 µM]
CCCCCC(=O)N1[C@@H](c2ccco2)[C@@H](C(=O)O)C[C@]12CCCCN(CCOC)C2=O	-5	/	/	/
COCCNc1ccc(-c2noc([C@@H]3CCCN3Cc3ccncc3)n2)cn1	10	-2%[87.6 µM]	28µM*	76%[87.6 µM]
CC(Cc1cccnc1)Nc1cc(-c2ccccc2F)nc2ccnn12 (stereo not given)	-15	-4%	28µM*	-5%
COc1ccc2c3c1CN(C(C)=O)CC3=CC(C)(C)CO2	5	/	/	/
COc1ccc(-c2ccc3nnc(CNC(=O)c4ccc(C)c(C)c4)n3n2)cc1	15	4%	25µM*	-10%
Cc1cccc(C)c1-c1nc(C(=O)NC(C)C)n2ccccc12	14	5%[87.6 µM]	?	-4%[87.6 µM]
Cc1ccc(-c2cc3c(=O)n(CCNC(=O)c4cccc5[nH]ccc45)ccn3n2)cc1C	-4	?	28µM*	-16%
Cc1nn(-c2ccccc2)nc1C(=O)N[C@H](C)c1onc(-c2cccnc2)c1C(=O)O	29	-9%	25µM*	14%
C=CCNC(=O)C(NC(=O)c1cccs1)C1CCN(C(=O)c2ccc(F)cc2)CC1 (stereo not given)	12	3%	28µM*	-20%
O=C(Nc1cccc(C(F)(F)F)c1)c1nc2c(o1)CCN(Cc1ccccc1)CC2	5	-3%[87.6 µM]	22µM*	-8%[87.6 µM]
Cn1c(=O)c2ccnn2c2ccc(C(=O)Nc3ccc(N4CCOCC4)cc3)cc21	-7	-8%	i	11%
Cc1cccc(-c2nc3cc(NC(=O)c4ccccc4F)ccc3o2)c1	/	/	i	/
CC(=O)N1CCC(Cc2noc(-c3ccccc3)n2)C1 (stereo not given)	-3	-7%	i	33%
O=C(c1cccc(F)c1)N1CCC2(CC1)N=C(c1ccccc1)NO2	5	0%	i	?
Cc1nn2c(c1-c1ccccc1OCc1ccccc1)N(Cc1ccccc1)CCC2	23	?	?	?
O=C(Cc1ccc(Cl)cc1)N1CCCN(c2cc(-c3ccccc3)[nH]n2)CC1	14	-10%	?	-26%
COCc1nnc2n1CCC(NC(=O)c1ccc3cc[nH]c3c1)CC2 (stereo not given)	5	-9%	28µM*	-3%
CC(C)NC(=O)CN(C)CC(O)COc1cccc(Br)c1 (stereo not given)	/	/	i	/
CN1CCN(C(=O)C2CCCN(C3CCN(c4cc(C#N)ccn4)CC3)C2)CC1 (stereo not given)	0	-19%	28µM*	?
